About 930 (0.28%) of roughly 330,000 compounds were called active. The sample as a whole holds a higher share of actives than the screen did. A number with no mark means an inactive call.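 The calls were made as follows: active = inhibition of at least 40% at 20 µM, with no more than 30% in the related APOBEC3A deaminase screen; inactive = the rest.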
The compounds below were run against DNA dC->dU-editing enzyme APOBEC-3G (Homo sapiens) (UniProt Q9HC16) (assay: inhibition of human A3G ssDNA deamination – biochemical, fluorescence, single-stranded DNA substrate, uHTS, primary screen (AID 493012;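 also: plate controls were DMSO wells with A3G for no effect and wells lacking A3G enzyme for full effect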)). Details: recombinant A3G, ssDNA deamination FAM/TAMRA fluorescence; at 20 µM; stronger effect = higher value.
DNA dC->dU-editing enzyme APOBEC-3G (Homo sapiens), sequence (Q9HC16 whole entry, looked up): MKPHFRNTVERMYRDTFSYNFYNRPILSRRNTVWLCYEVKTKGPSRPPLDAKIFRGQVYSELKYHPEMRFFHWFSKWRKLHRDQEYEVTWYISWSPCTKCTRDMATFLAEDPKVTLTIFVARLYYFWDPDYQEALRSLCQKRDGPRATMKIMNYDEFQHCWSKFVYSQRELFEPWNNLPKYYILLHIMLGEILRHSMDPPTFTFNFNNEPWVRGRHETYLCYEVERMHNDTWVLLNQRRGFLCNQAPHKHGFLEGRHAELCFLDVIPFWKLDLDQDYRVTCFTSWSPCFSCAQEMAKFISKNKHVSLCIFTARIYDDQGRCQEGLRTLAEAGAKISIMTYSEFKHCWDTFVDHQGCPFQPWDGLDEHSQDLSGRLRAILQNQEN

Structure (SMILES) | inhibition
COc1ccc(C2(C)ON(c3ccccc3C(F)(F)F)C2=O)cc1 (centres undefined) | -6.81%
COCCn1c(CN2CCC(Cc3ccccc3)CC2)nc2c1c(=O)n(C)c(=O)n2C | -4.86%
O=C(Cc1ccccc1)NNC1CC(=O)N(c2ccc(Br)cc2)C1=O (centres undefined) | 4.82%
O=C(CSc1nccc(=O)[nH]1)Nc1ccc(N2CCOCC2)c(Cl)c1 | 1.54%
CCOC(=O)C(C)Sc1nnc(CSc2nc3nc(C)cc(C)n3n2)o1 (centres undefined) | -3.96%
COc1cccc(C(=O)CC(=O)C(=O)Nc2ccc([N+](=O)[O-])cc2C)c1 | 51.3% (active)
CCC(=O)Nc1ccc(C(=O)Nc2cc(C)on2)cc1 | 2.01%
Cc1ccc(NC(=O)C2CCN(S(=O)(=O)c3ccc4c(c3)NC(=O)CO4)CC2)cc1C | -9.26%
CCOc1ccc(C(=O)Nc2ccc(S(=O)(=O)Nc3cc(C)on3)cc2)cc1 | -9.24%
CN(C)c1nc(NN)nc(Nc2ccc(F)cc2)n1 | -0.168%
Cn1c(=O)c2c(SCC(=O)NCC3CCCO3)nc(CC(C)(C)C)nc2n(C)c1=O (centres undefined) | -3.25%
CCNC(=O)CC1C(=O)N(c2ccc(F)cc2)C(=O)N1CCc1sccc1C (centres undefined) | -6.98%
COc1ccc(NC(=O)c2oc3ccc(S(=O)(=O)N4CCOCC4)cc3c2C)cc1 | -7.26%
O=C1C=CC(=O)N1c1ccc(N2CCCCC2)cc1 | 56.8% (active)
COC(=O)c1c(C)[nH]c(C)c1-c1ccc([N+](=O)[O-])cc1 | -8.28%
Cc1nnc(SCC(=O)NNC(=O)c2ccc(Cl)cc2)n1CC1CCCO1 (centres undefined) | -0.693%
CCOc1ccc(NC(=O)Nc2cc(C)on2)cc1 | 65.3% (active)
Cc1nc(Cl)c(C#N)c2c1CCCC2 | -4.63%
C/C=C\C=C\C(=O)N1CC2(CC(c3cccc(NC(=O)/C(C)=C\C)c3)=NO2)C[C@H]1C(N)=O (some centres undefined) | -3.46%
COc1ccc(/C=N/n2nnnc2N)cc1OC | -3.77%
COc1ccc2c(c1)C(=O)Nc1cc(Cl)ccc1N2 | -7.65%
COC(=O)c1cccc(NC(=O)c2cccc(N3C(=O)CCC3=O)c2)c1 | -9.31%
COc1ccc(CNC(=O)C2CCN(C(=O)c3ccco3)CC2)cc1 | -11.5%
CCCCCC(O)c1cccc(OCc2ccc3ccccc3n2)c1 (centres undefined) | -6.99%

Structure (SMILES) | inhibition
COc1ccc(C2=NO[C@@H]3C(=O)N(Cc4ccccc4)C(=O)[C@H]23)cc1OC | -9.52%
COc1cccc(NC(=O)N2CCCC2C(=O)NC2CCCCC2)c1 (centres undefined) | -7.25%
CCCCCCCCn1c2c(c(=N)c3c1CCC3)CCCC2 | -6.25%
Cn1cccc1C(=O)NC(=O)COC(=O)Cc1coc2ccc3ccccc3c12 | -8.11%
Cc1sc(NC(=O)c2ccc3ncsc3c2)c(C(N)=O)c1C | -14.1%
CCOc1ccc(-c2cn(S(=O)(=O)c3cccc4nsnc34)nc2N)cc1 | 0.75%
N#CCC(=O)Nc1ccc(C(=O)OCC(=O)Nc2sc3c(c2C#N)CCCC3)cc1 | -9.04%
O=C(Cn1cnc2cc([N+](=O)[O-])ccc2c1=O)NC(=O)NCc1ccccc1 | -6%
CCOc1ccc(NC(=O)c2ccc(NC(=O)COC(=O)c3ccc(NC(=O)CC#N)cc3)cc2)cc1 | 66.2% (active)
COc1ccccc1-n1cn[nH]c1=S | -7.32%
O=C(Cc1ccc(Br)cc1)NCCc1ccccc1 | -5.45%
COc1ccc(-c2nc(SCC(=O)N3CCCC3)n[nH]2)cc1 | -17.7%
CCCn1c(O)c(CN2CCCC(C)C2)c(C)c(C#N)c1=O (centres undefined) | -4.49%
Cc1nc([N+](=O)[O-])nn1C12CC3CC(CC(Br)(C3)C1)C2 | 59.1% (active)
CCc1c(C)[nH]c(=S)c(C#N)c1C | 40.3% (active)
COc1cccc(NC(=O)c2nn(C34CC5CC(CC(C5)C3)C4)cc2[N+](=O)[O-])c1 | 0.433%
CC(C)C1Nc2c(C(=O)O)cccc2C(Nc2ccccc2C(=O)O)C1(C)C (centres undefined) | 3.35%
CCC(C)NC(=O)C1c2ccccc2Oc2ccccc21 (centres undefined) | -4.18%
CNS(=O)(=O)c1ccc(NC(=O)Nc2ccc3c(c2)OCO3)cc1 | -9.95%
C/C=C(/C)C(=O)Nc1cccc(C2=NOC3(C2)C[C@@H](C(N)=O)N(C(=O)C2(C)CC2)C3)c1 (some centres undefined) | -16%
CCC(=O)N(C)C(c1ccccc1Cl)c1nnnn1-c1c(C)cccc1C (centres undefined) | -7.17%
CCn1c(CNS(=O)(=O)c2ccc(Cl)cc2)n[nH]c1=S | 30.3%
O=c1[nH]c(CN2CCN(S(=O)(=O)c3ccc4c(c3)OCCO4)CC2)nc2sc3c(c12)CCCC3 | -9.39%
Cc1ccc(N2C(=O)CC(Sc3ncn[nH]3)C2=O)cc1 (centres undefined) | 28%

Structure (SMILES) | inhibition
Cc1nc2scc(-c3cccs3)c2c(=O)n1N | 42.5% (active)
CCOC(=O)C1=C(C)Nc2sc(C(=O)c3ccc(Br)cc3)c(N)c2C1c1ccc(C(=O)OC)cc1 (centres undefined) | -6.26%
CCn1c(CSCc2c(Cl)cccc2Cl)n[nH]c1=S | 11.9%
Cc1ccc(NC(=O)c2sc3nc(N)c(C#N)cc3c2N)cc1 | 53.5% (active)
Cc1ncn(C23CC4CC(CC(O)(C4)C2)C3)n1 | -4.67%
O=C(COC(=O)c1ncc(Cl)c(Cl)c1Cl)NC1CCS(=O)(=O)C1 (centres undefined) | -7.97%
COC(=O)c1sccc1NC(=O)CC1C(=O)NCCN1C(=O)Nc1ccc(F)cc1F (centres undefined) | -4.83%
Cc1ccc(C)c(N2CCN(C(=O)CCc3nc(-c4cccc(C(F)(F)F)c4)no3)CC2)c1 | 2.36%
CCc1nnc(NC(=O)C2CCN(C(=O)c3ccccc3C)CC2)s1 | -4.15%
C=C(C)C(=O)Nc1cccc(C2=NOC3(C2)C[C@H](C(N)=O)N(C(=O)C(c2ccccc2)c2ccccc2)C3)c1 (some centres undefined) | 53.1% (active)
Cn1c(N)cc(-c2ccc(F)cc2)c(C#N)c1=O | -8.38%
COc1ccc(Cc2n[nH]c(=S)n2NC(=O)Nc2ccc(C)cc2)cc1 | 26.9%
COc1ccccc1-n1c(-c2cc(-c3ccco3)[nH]n2)n[nH]c1=S | 66.2% (active)
CCOc1cc(C(=S)N2CCOCC2)ccc1O | 51.9% (active)
CCOC(=O)C1=C(N)N2C(=O)C(C)SC2=C(C(=O)OCC)C1c1cc(OC)c(OC)c(OC)c1 (centres undefined) | -2.88%
O=c1c2ccccc2oc2nc(C3CCCCC3)n(Cc3ccco3)c(=O)c12 | -6.57%
CC(C)NC(=O)NC(=O)COC(=O)c1ccc(NC(=O)CC#N)cc1 | -1.25%
Cc1cc(-c2n[nH]c(=S)n2/N=C/c2ccco2)n[nH]1 | 44.7% (active)
CCn1c(CN2C(=O)CSc3ccccc32)n[nH]c1=S | 43.9% (active)
CC(C)CCNC(=O)C1CCC(CNc2c(N3CCC(C)CC3)c(=O)c2=O)CC1 (centres undefined) | -1.82%
COc1ccc(-n2nc(C(=O)NCC(=O)Nc3cccc(C)n3)c3ccccc3c2=O)cc1 | -3.64%
CN(c1ccccc1)S(=O)(=O)c1ccc(Cl)c(C(=O)NCCc2c[nH]c3ccccc23)c1 | -7.53%
O=C1CC(N2CCN(c3ccc(F)cc3)CC2)C(=O)N1c1ccccc1 (centres undefined) | -7.4%
CC(C)(C)C(=O)c1cnc(Nc2ccccc2)s1 | 17.8%

Structure (SMILES) | inhibition
S=c1[nH]ccn1-c1ccc(Cl)cc1 | 69.9% (active)
COc1ccc(C(=O)CC(=O)C(=O)Nc2cc([N+](=O)[O-])ccc2OC)cc1 | -6.63%
CCc1cccc(NC(=O)C2CCCN(S(=O)(=O)c3ccc4[nH]c(=O)ccc4c3)C2)c1 (centres undefined) | -3.15%
S=c1[nH]nc(-c2cc(-c3ccccc3)n[nH]2)n1/N=C/c1c2ccccc2cc2ccccc12 | 43.4% (active)
COC(=O)c1ccc2c(=O)n(CCN3CCOCC3)c(SCC(=O)Nc3cccc(OC)c3)nc2c1 | -3.78%
O=C(Nc1ccc(-c2ccc3nncn3n2)cc1)C1CCCCC1 | -1.63%
COc1ccc(CCNC(=O)CS(=O)(=O)Cc2nc(-c3ccc(C)cc3)oc2C)cc1OC | -6.41%
O=c1cnnc(Nc2ccccc2)[nH]1 | -1.93%
COC(=O)c1c(C)c(C)nc(N)c1C#N | -1.41%
COc1cc(C(=O)Nc2ncccc2C)ccc1OCC(=O)N1CCOCC1 | -6.99%
CCOc1ccc(CN2CCN(Cc3ccc4cc(F)ccc4n3)CC2CCO)cc1 (centres undefined) | -8.75%
COCCN1C(=O)C(=O)/C(=C(/O)c2ccc(S(=O)(=O)N3CCOCC3)cc2)C1c1ccc(O)c(OC)c1 (centres undefined) | -1.29%
Nc1c(NCCc2ccccc2)c2ccccc2oc1=O | -2.86%
CCCc1nc2c(c(=O)c3ccccc3n2C)c(=O)n1C1CCCCCC1 | 2.29%
CC1CCc2sc3nc(N4CCN(CCO)CC4)n4ncnc4c3c2C1 (centres undefined) | -8.25%
COc1ccc(OCc2n[nH]c(=S)n2N)cc1 | 59.6% (active)
COc1ccc(/C=N/NC(=O)C(C)N(c2ccc(OC)cc2)S(C)(=O)=O)cc1 (centres undefined) | -4.56%
N=c1c2c3c(sc2ncn1CCCN1CCOCC1)CCCCC3 | 2.15%
Brc1ccc(C2CC(c3ccccc3)=Nc3ccccc3N2)cc1 (centres undefined) | -3.13%
Cc1ccc(C(=O)c2c(NC(=O)c3ccccc3)sc(C)c2C)cc1 | 43.3% (active)
Cn1c2ccccc2c(=O)c2c(=O)n(Cc3ccco3)c(COc3ccccc3)nc21 | 52.8% (active)
O=c1[nH]c(=S)[nH]c2[nH]c(=S)[nH]c12 | 93.2%

— PubChem BioAssay AID493012 (Sanford-Burnham Center for Chemical Genomics, 2011)
